An excerpt weighted towards active compounds, which were near 19% of everything screened.
TDP1 cell CPT – DT40-hTDP1 cell growth loss with CPT. chicken DT40 Tdp1-/-;hTDP1 cells + 20 nM CPT, ATP luminescence, 48 h. Potency, µM (highest dose often 46.2 µM), for inactives: at the highest dose activity change, negative = growth inhibition, hits mostly inhibitors. 420,000 compounds, 12% hits; note: nearly all actives have a fitted effect of over 55% in size
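Cell growth measured by CellTiter-Glo luminescence after a minimum 48 h, 37 C compound exposure with 20 nM CPT in Tdp1-knockout DT40 cells stably expressing hTDP1, seeded 400/well; qHTS titration format.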
HT1080 IDH1KD tx – kills HT-1080 cells with IDH1 knockdown | 360,000 compounds, 2% hits | HT-1080 IDH1 knockdown viability, ATP luminescence, 48 h | Potency, µM (doses to about 46.1 µM), for inactives: at the top dose activity, negative = toxicity, hits mostly cytotoxic;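 note: 0% = DMSO wells and -100% = cell-free medium wells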
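Viability of IDH1-knockdown HT-1080 fibrosarcoma cells was assessed by CellTiter-Glo after 48 h at 37 °C with titrated compound; concentration-effect curves were classified by fit quality and response size.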
DT40 TDP1 no CPT – qHTS for Inhibitors of human tyrosyl-DNA phosphodiesterase 1 (TDP1): qHTS in cells in absence of CPT; DT40 Tdp1-/- hTDP1 cells, no CPT, ATP luminescence, 48 h; Potency, µM (titrated, usually from 46.2 µM), without a hit: at the top dose activity change, negative = growth inhibition, actives largely listed as inhibitors; 420,000 compounds, 15% hits; note: nearly all actives have a fitted effect of over 55% in size
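Seeded 400 DT40-hTDP1 cells/well (vehicle DMSO, no 20 nM CPT); pinned compounds; ≥48 hr at 37 °C; CellTiter-Glo luminescence as viability measure.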
KB-V1 cytotox – kills drug-selected multidrug resistant KB-V1 cells. 400,000 compounds, 3.4% hits. KB-V1 MDR cells viability, CellTiter-Glo, 72 h. Potency, µM (doses to about 46.1 µM), hits mostly cytotoxic; note: nearly all actives have a fitted effect of over 60% in size
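Luminescent ATP read-out (CellTiter-Glo, 10 min) measures survival of drug-selected KB-V1 MDR cells after 72 h, 37 degrees C compound exposure. Medium: phenol-red-free DMEM, 10% FBS. Values from fitted concentration-response curves.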
KB-3-1 tox – KB-3-1 parental cell cytotoxicity | 400,000 compounds, 1.4% hits | KB-3-1 viability, CellTiter-Glo ATP luminescence, 72 h | Potency, µM (doses to about 46.1 µM), hits mostly cytotoxic | AID 1347075; note: nearly all actives have a fitted effect of over 60% in size
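Cytotoxicity in the drug-sensitive parental line KB-3-1 was scored as loss of CellTiter-Glo luminescence following 72 h incubation with compound. Values come from curve fitting of normalized concentration-response data.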
HT1080NT lethal – kills 2HG-producing HT-1080-NT fibrosarcoma cells. HT-1080-NT fibrosarcoma viability, CellTiter-Glo ATP luminescence, 48 h. Potency, µM (doses to about 46.1 µM), for the others: top-dose activity, negative = less viability, hits mostly cytotoxic. 360,000 compounds, 1.6% hits. AID 686970;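 note: NT is the 2HG producing partner of a matched IDH1 knockdown line; 0% = DMSO-treated cells and -100% = media-only wells without cells; nearly all actives have a fitted effect of over 55% in size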
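Toxicity toward the 2HG-producing NT line was scored as %Activity, normalised to DMSO and no-cell wells, from CellTiter-Glo luminescence after 48 hours' treatment.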
The depositor's hits bear a star; i = inactive; ? = inconclusive; . = not tested or not shown. Calls come from the whole dose curve; as a rule, active = well fitted curve in the direction sought with a large enough effect; inconclusive = small, poorly fitted or top-dose-only effect, or another doubt; inactive = no such curve, though single readings can be large; an effect the other way counts as inactive or inconclusive. Unless noted, % is set by controls: 0 for no effect and ±100 for the full control effect; potency is the fitted concentration of half-maximal effect.

SMILES | TDP1 cell CPT | HT1080 IDH1KD tx | DT40 TDP1 no CPT | KB-V1 cytotox | KB-3-1 tox | HT1080NT lethal
O=c1c2ccccc2nc2c3ccccc3c(NCc3ccco3)nn12 | ? | 7% | 21µM* | ? | i | 15%
CCc1ccc(C(=O)COC(=O)C(Cc2ccccc2)NC(=O)C2CCC(C)CC2)cc1 (stereo not drawn) | 1% | -2% | -23% | i | i | -12%
CCc1noc(C)c1C(=O)N1CCCSC1=Nc1ccccc1Cl | -24% | -1% | ? | ? | i | -6%
O=C(/C=C/c1ccc(F)cc1)N1CCN(S(=O)(=O)/C=C/c2ccccc2)CC1 | 3% | -6% | -7% | i | i | -1%
O=C(/C=C/c1cccs1)c1cc(F)ccc1OC(=O)N1CCOCC1 | 23µM* | -12% | ? | ? | i | -19%
Brc1ccc2ncnc(NCc3ccco3)c2c1 | 21µM* | -17% | 18µM* | i | ? | -7%
CCCCN(C)c1c(C)nc2ccc(C(=O)NC3CCN(C)CC3)cn12 | ? | -8% | ? | i | i | ?
CCC1=Nc2cc(C(=O)NCC3CCCO3)ccc2Sc2ccc(Br)cc21 (stereo not drawn) | 3.7µM* | 9.2µM* | 3.3µM* | 6.5µM* | 6.5µM* | ?
Fc1ccc(Cn2cccc2C2=NC(c3ccccc3)CO2)cc1 (stereo not drawn) | -25% | 5% | 4% | i | i | 0%
O=C(CNS(=O)(=O)c1cccs1)NCCc1ccc(Cl)cc1 | 2% | 6% | -9% | i | i | -3%
Cc1ccc([N+](=O)[O-])cc1S(=O)(=O)N1CCn2cccc2C1c1ccc(F)c(F)c1 (stereo not drawn) | ? | . | ? | i | i | .
C[C@@H]1CCCCO[C@H](CN(C)Cc2ccc3c(c2)OCO3)[C@@H](C)CN([C@H](C)CO)C(=O)c2cc(NC(=O)c3ccccc3)ccc2O1 | 21µM* | ? | 15µM* | i | ? | ?
O=C(CSCc1ccccc1)N1CCN(c2cccc(C(F)(F)F)c2)CC1 | ? | -21% | ? | i | i | -14%
CCN(CC)CCCN(Cc1cc2cc(OC)ccc2[nH]c1=O)C(=O)Nc1ccc(F)cc1 | 16µM* | ? | 21µM* | i | i | ?
COc1ccc(C(=O)COC(=O)CCn2nnc(-c3cccc(O)c3OC)n2)cc1 | -10% | 15% | -21% | i | i | 0%
CCCNC(=S)N1CCC(C(=O)c2ccc(OC)cc2)CC1 | -27% | -3% | 21µM* | ? | i | 6%
COc1cc(C(=O)N(Cc2ccccc2)c2cccc(C)c2)ccc1OC(F)F | ? | -9% | ? | ? | i | 0%
Cc1ccccc1OCCCn1c(CCNC(=O)C2CCCCC2)nc2ccccc21 | 13µM* | . | 16µM* | . | . | .
CCC(NC(=O)NCc1cccnc1)(C(F)(F)F)C(F)(F)F | -16% | 7% | 8% | i | i | 7%
O=C(CN1CCN(S(=O)(=O)c2cc(Cl)ccc2Cl)CC1)Nc1cccc(F)c1 | ? | . | ? | i | i | .
NC(=O)C1CCN(c2nc(-c3ccccc3C(F)(F)F)cs2)CC1 | . | . | . | i | i | .
C=CC[C@@H](Cc1ccc(F)cc1)C(=O)OC[C@@H]1CCCN1C(=O)[C@@H](CC=C)CC(=O)N[C@@H](CO)Cc1ccccc1 | ? | -1% | 18µM* | i | i | -2%
Cc1ccc2c(c1C)-c1c(ccc(C)c1C)C(=O)C2=O | 0.92µM* | 10µM* | 1µM* | 0.65µM* | 3.3µM* | 5.8µM*
Cc1ccc2ncc(C(=O)Nc3ccc(F)cc3F)c(=O)n2c1 | -5% | . | -6% | i | i | .
COc1cccc(CNC(=O)CSc2nc3ccccc3nc2Cc2ccccc2)c1 | ? | . | ? | i | i | .
SMILES | TDP1 cell CPT | HT1080 IDH1KD tx | DT40 TDP1 no CPT | KB-V1 cytotox | KB-3-1 tox | HT1080NT lethal
CCOC(=O)C1C(=O)CC(O)(c2ccccc2)CC1c1ccccc1 (stereo not drawn) | ? | -10% | ? | 23µM* | i | -8%
Cc1ccc(/C=C/S(=O)(=O)NCC(=O)OCC(=O)N2CC(=O)Nc3ccccc32)cc1 | 2% | 1% | 11% | i | i | 17%
COc1cc(/C=N/Nc2ccccn2)ccc1O | -7% | -20% | -2% | i | i | -4%
CN(C(=O)COC(=O)CCc1c[nH]c2ccccc12)C(c1ccccc1)c1ccccc1 | ? | -6% | ? | ? | i | -2%
CCOC(=O)N1CCN(Cc2nc3cc(NC(=O)c4ccco4)ccc3n2C)CC1 | -1% | 6% | -1% | i | i | -3%
COc1ccccc1-c1nnc(SC(C(=O)c2c[nH]c3ccccc23)c2ccccc2)n1C (stereo not drawn) | 21µM* | ? | 16µM* | ? | ? | ?
Cc1cc(NC(=O)C2CCCC2)nc2c1c(=O)oc1ccccc12 | ? | 13% | 18µM* | ? | i | 7%
Cc1cc2cc(C)c3nnc(SCc4ccccn4)n3c2cc1C | 23µM* | 15% | ? | i | i | 9%
CC(=O)Nc1cc(-c2cccc(C(=O)N(C)C)c2)cn2c(-c3ccc(F)c(Cl)c3)cnc12 | ? | -19% | ? | ? | i | -27%
COc1cccc(NC(=O)Cn2c(=O)n(CCC(=O)NCc3ccccc3OC)c(=O)c3ccccc32)c1 | 26µM* | . | ? | i | i | .
O=C(Nc1ccc(S(=O)(=O)N(Cc2ccccc2)c2ccccc2)cc1)c1ccccc1F | ? | . | ? | i | i | .
Cc1cc(NC(=O)CCN2CCN(C/C=C/c3ccccc3)CC2)ccc1Br | ? | 23µM* | ? | ? | ? | 21µM*
